Source: PubChem BioAssay AID624331 (National Center for Advancing Translational Sciences (NCATS), 2012)
Records with an inconclusive call do not appear. The source made the active and inactive calls. Calls come from the whole dose curve; as a rule, active = well fitted activation curve with a large enough effect; inconclusive = small, poorly fitted or top-dose-only effect; inactive = no such curve, though single readings can be large or run the other way.

experiment: qHTS assay for re-activators of p53 using a Luc reporter: Hit Validation with no p53 Expressed; conditions: p53-null cells, luciferase reporter counter-screen; series mostly up to 46.1 µM; activity change, positive = activation: at the top concentration; for activity change, positive = activation: 0% is about no effect
Procedure, shortened: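 Counter-screen of primary hits in a cell line not transfected with p53, in Opti-MEM with 10% FBS; compounds at several concentrations (10 mM stock, 1:5; top 46.1 µM in well), 24 h at 37 deg C, 5% CO2. Luminescence read after 10 min with Amplite reagent.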
Potency is the fitted concentration of half-maximal effect.

SMILES | activity change, positive = activation | Potency
COCCn1c(C)cc(C(=O)COc2ccc(N(C)S(=O)(=O)c3ccc(C)cc3)cc2)c1C | -1.71% (inactive) | –
CCc1ccc(NC(=O)c2cnn3ccccc23)cc1 | 30.8% (inactive) | –
N#Cc1cccc(N=Cc2c(O)ccc3ccccc23)c1 | 16.7% (inactive) | –
COc1ccc(NC(=O)/C(=C\c2ccc3c(c2)OCO3)NC(C)=O)cc1 | -40.1% (inactive) | –
COc1ccc2oc(-c3cccc(NC(=O)CSc4ccc(Cl)cc4)c3)nc2c1 | 46.1% (inactive) | –
O=C(Nc1ccc2c(c1)OCO2)c1cc(Cl)ccn1 | -33% (inactive) | –
Cc1nn(-c2ccccc2)c(N)c1Sc1ccc([N+](=O)[O-])cc1 | 89.5% (inactive) | –
N#CC(Cc1ccccc1)(Cc1ccccc1)C(=O)NN | – | 29.1 µM (active)
CCOc1ccc(N/C=C/C(=O)c2ccccc2)c([N+](=O)[O-])c1 | -51.8% (inactive) | –
C=CCn1c(P(C)(=O)O)nc2ccccc21 | 36% (inactive) | –
Cc1ccc2oc(-c3ccc(C)c(NC(=S)NC(=O)c4cccs4)c3)nc2c1 | 11.3% (inactive) | –
COC(=O)c1ccc(/C=C/c2ccc3cccc(OC(C)=O)c3n2)cc1 | 14.5% (inactive) | –
Oc1c(CN2CCOCC2)cc(COCc2ccccc2)c2cccnc12 | -61.3% (inactive) | –
Cc1ccc(NC(=O)/C=C/c2ccco2)nc1 | 33.2% (inactive) | –
COc1ccccc1-c1c(C)nn2c(C)c(C(C)=O)cnc12 | -26.5% (inactive) | –
CC(C)CNC(=S)Nc1ccc(Oc2ccccc2)cc1 | 48.1% (inactive) | –
Cn1c(=NC(=O)c2ccco2)sc2cccc(F)c21 | 33.8% (inactive) | –
Cc1ccc(-c2nnc(Oc3cccc(C)c3)c3ccccc23)cc1 | 37.7% (inactive) | –
CCc1nnc(NC(=O)C2Cc3ccccc3CN2S(=O)(=O)c2cccs2)s1 (centres undefined) | 11.4% (inactive) | –
Cc1cccc(-n2c(C)cc(/C=N\NC(=O)c3cccs3)c2C)c1 | 32.6% (inactive) | –

SMILES | activity change, positive = activation | Potency
Cn1c(C(=O)Nc2ccc3c(c2)OCCO3)cc2sccc21 | – | 1.16 µM (active)
COc1ccc(N2CCN(C(=O)COC(=O)c3ccc(OC(F)F)cc3)CC2)cc1 | 16.1% (inactive) | –
CCOC(=O)c1cc(-c2ccccc2)sc1NC(=O)CC | -51.7% (inactive) | –
O=C(Oc1c(Cl)cc(Cl)c2cccnc12)c1cccc([N+](=O)[O-])c1 | -64.6% (inactive) | –
CCOC(=O)c1cccc(C2=CC(=O)C[C@H](c3ccc(OC)cc3)C2)c1 | 43.4% (inactive) | –
CCOc1ccc(S(=O)(=O)c2c(C(=O)c3ccc(C)cc3)cnc3cc4c(cc23)OCCO4)cc1 | -4.04% (inactive) | –
CCOC(=O)C1=C(C)Nc2ncnn2C1c1c[nH]c2ccccc12 (centres undefined) | 13.4% (inactive) | –
N#Cc1cnc(Oc2ccc(Cl)cc2)nc1N | 31% (inactive) | –
CN(/N=C/c1ccc2c(c1)OCO2)c1ccccc1 | 12.6% (inactive) | –
CC1=CN2C(=N)/C(=C/c3ccc(C)o3)C(=O)N=C2S1 | -17.3% (inactive) | –
Cc1ccc(C(=O)OC(C)C(=O)Nc2ccc3c(c2)OCO3)c(O)c1 (centres undefined) | -29.5% (inactive) | –
O=C(NC(=S)Nc1ccccc1Br)C1CCCCC1 | 28% (inactive) | –
N#Cc1c(NC(=O)/C=C/c2ccco2)sc2c1CCCC2 | 13% (inactive) | –
COc1ccc(CCC(C)NCC(C)c2ccccc2)cc1 (centres undefined) | 38.1% (inactive) | –
CC(=O)N1CCN(C(=O)COC(=O)COc2c(C)cc(C)cc2C)CC1 | 34.5% (inactive) | –
CCOC(=O)c1sc(NC(=S)NC(=O)c2ccco2)nc1C | 52.4% (inactive) | –
O=C(CCc1nc(-c2ccccc2F)no1)NC1CCCCCC1 | -21.5% (inactive) | –
COCC(=O)Nc1nnc(COc2ccccc2)s1 | 31.1% (inactive) | –
O=C(COc1ccc(F)cc1Cl)NC1CCCCCC1 | 87.9% (inactive) | –
